Inconclusive results are not listed. Unmarked numbers belong to inactive results. The source made the active and inactive calls. The call rests on the fitted dose curve; in most records, active means well fitted curve in the direction sought with a large enough effect; inconclusive means small, poorly fitted or top-dose-only effect, or another doubt; inactive means no such curve, though single readings can be large; an effect the other way counts as inactive or inconclusive.

Test [1] can be described thus: Quantitative High-Throughput drug screen in 47 multiple myeloma cell lines against the NCATS MIPE library collection: KMS12PE_JCRB cell viability assay (AID 1918972). Further: nearly all actives have a fitted effect of over 30% in size. Further: potency means the concentration at half of the fitted maximal effect. The essentials:
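Luminescent ATP measurement with CellTiter-Glo gives viability, scaled between DMSO-only wells (100%) and media-only wells (0%). Cells, 500 per well, faced library compounds for 48 hours at 37C.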

The nature of test [2]: Quantitative High-Throughput drug screen in 47 multiple myeloma cell lines against the NCATS MIPE library collection: KMS26_JCRB cell viability assay (AID 1918975). Further: nearly all actives have a fitted effect of over 45% in size. Further: potency means the concentration at half of the fitted maximal effect. The essentials: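 We plated 500 myeloma cells per well, pinned in MIPE 4.0 compounds, and incubated for 48 hours at 37C. ATP was then quantified with CellTiter-Glo, with DMSO and media-only wells defining 100% and 0%.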

Test [3] in a line: Quantitative High-Throughput drug screen in 47 multiple myeloma cell lines against the NCATS MIPE library collection: MMM1_PLB cell viability assay (AID 1918976). Further: nearly all actives have a fitted effect of over 35% in size. Further: potency means the concentration at half of the fitted maximal effect. An outline of the steps: (§1)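 qHTS format: cells plated (500/well), pin-dosed with MIPE 4.0 compounds, kept 48 h at 37 °C. Readout was CellTiter-Glo luminescence, median RLU.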
Test [4] in a line: Quantitative High-Throughput drug screen in 47 multiple myeloma cell lines against the NCATS MIPE library collection: NCIH929_DSMZ cell viability assay (AID 1918978). Further: nearly all actives have a fitted effect of over 35% in size. Further: potency means the concentration at half of the fitted maximal effect. The essentials: as §1
Test [5] in a line: Quantitative High-Throughput drug screen in 47 multiple myeloma cell lines against the NCATS MIPE library collection: MM1R_ATCC cell viability assay (AID 1918981). Further: nearly all actives have a fitted effect of over 35% in size. Further: potency means the concentration at half of the fitted maximal effect. An outline of the steps: as §1
Test [6] can be described thus: Quantitative High-Throughput drug screen in 47 multiple myeloma cell lines against the NCATS MIPE library collection: LP1_DSMZ cell viability assay (AID 1918982). Further: nearly all actives have a fitted effect of over 35% in size. Further: potency means the concentration at half of the fitted maximal effect. An outline of the steps:
as §1

Test [7] is described as follows: Quantitative High-Throughput drug screen in 47 multiple myeloma cell lines against the NCATS MIPE library collection: KMS34_JCRB cell viability assay (AID 1918985). Further: nearly all actives have a fitted effect of over 40% in size. Further: potency means the concentration at half of the fitted maximal effect. An outline of the steps:
as §1

The nature of test [8]: Quantitative High-Throughput drug screen in 47 multiple myeloma cell lines against the NCATS MIPE library collection: OCIMY5_PLB cell viability assay (AID 1918988). Further: nearly all actives have a fitted effect of over 65% in size. Further: potency means the concentration at half of the fitted maximal effect. The essentials: as §1
The nature of test [9]: Quantitative High-Throughput drug screen in 47 multiple myeloma cell lines against the NCATS MIPE library collection: OPM1_PLB cell viability assay (AID 1918989). Further: nearly all actives have a fitted effect of over 40% in size. Further: potency means the concentration at half of the fitted maximal effect. An outline of the steps:
as §1

A short description of test [10]: Quantitative High-Throughput drug screen in 47 multiple myeloma cell lines against the NCATS MIPE library collection: U266_ATCC cell viability assay (AID 1919864). Further: nearly all actives have a fitted effect of over 35% in size. Further: potency means the concentration at half of the fitted maximal effect. An outline of the steps: as §1
Test [11] in a line: Quantitative High-Throughput drug screen in 47 multiple myeloma cell lines against the NCATS MIPE library collection: XG6_PLB cell viability assay (AID 1919865). Further: nearly all actives have a fitted effect of over 40% in size. Further: potency means the concentration at half of the fitted maximal effect. An outline of the steps:
as §1

A short description of test [12]: Quantitative High-Throughput drug screen in 47 multiple myeloma cell lines against the NCATS MIPE library collection: MOLP8_DSMZ cell viability assay (AID 1918977). Further: nearly all actives have a fitted effect of over 45% in size. Further: potency means the concentration at half of the fitted maximal effect. An outline of the steps: as §1
Test [13] is described as follows: Quantitative High-Throughput drug screen in 47 multiple myeloma cell lines against the NCATS MIPE library collection: MM1S_ATCC cell viability assay (AID 1918980). Further: nearly all actives have a fitted effect of over 45% in size. Further: potency means the concentration at half of the fitted maximal effect. An outline of the steps: as §1
A short description of test [14]: Quantitative High-Throughput drug screen in 47 multiple myeloma cell lines against the NCATS MIPE library collection: KMS28PE_JCRB cell viability assay (AID 1918983). Further: nearly all actives have a fitted effect of over 35% in size. Further: potency means the concentration at half of the fitted maximal effect. The essentials: as §1
A short description of test [15]: Quantitative High-Throughput drug screen in 47 multiple myeloma cell lines against the NCATS MIPE library collection: L363_DSMZ cell viability assay (AID 1918984). Further: nearly all actives have a fitted effect of over 40% in size. Further: potency means the concentration at half of the fitted maximal effect. An outline of the steps: as §1
Test [16] is described as follows: Quantitative High-Throughput drug screen in 47 multiple myeloma cell lines against the NCATS MIPE library collection: SKMM1_PLB cell viability assay (AID 1919863). Further: nearly all actives have a fitted effect of over 35% in size. Further: potency means the concentration at half of the fitted maximal effect. The conditions noted are these: SKMM1 myeloma viability, CellTiter-Glo ATP, 48 h; viability: stronger effect = lower value. An outline of the steps: as §1
Background: Cellular ATP, detected with luciferase, serves as a proxy for viable cell number.

Test [17] in a line: Quantitative High-Throughput drug screen in 47 multiple myeloma cell lines against the NCATS MIPE library collection: OCIMY1_PLB cell viability assay (AID 1918979). Further: nearly all actives have a fitted effect of over 35% in size. The essentials:
as §1

A short description of test [18]: Quantitative High-Throughput drug screen in 47 multiple myeloma cell lines against the NCATS MIPE library collection: OCIMY7_PLB cell viability assay (AID 1918987). Further: nearly all actives have a fitted effect of over 65% in size. Further: potency means the concentration at half of the fitted maximal effect. An outline of the steps: as §1
Test [19] in a line: Quantitative High-Throughput drug screen in 47 multiple myeloma cell lines against the NCATS MIPE library collection: KMS20_JCRB cell viability assay (AID 1918973). Further: potency means the concentration at half of the fitted maximal effect; nearly all actives have a fitted effect of over 45% in size. An outline of the steps: (§2)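 CellTiter-Glo ATP luminescence gave viability after 48 h compound treatment at 37C of 500 multiple myeloma cells per well. Normalisation used DMSO-only wells as 100% and media-only wells as 0% viability; primary qHTS of approved and investigational drugs.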

Test [20] in a line: Quantitative High-Throughput drug screen in 47 multiple myeloma cell lines against the NCATS MIPE library collection: KMS21BM_JCRB cell viability assay (AID 1918974). Further: potency means the concentration at half of the fitted maximal effect. The conditions noted are these: ATP luminescence, 48 h; viability: at 45.8 µM (top of the series) unless noted. An outline of the steps: as §2

With `CN1C(C(=O)Nc2ccccn2)=C(O)c2sccc2S1(=O)=O`, the Potency entry in test [1], in test [2], in test [4], in test [5], in test [6] and in test [7] was “inactive” in each case. The Potency entry in [9], in test [10] and in test [11] was “inactive” each time. Besides, the values for the Potency in test [3] and in [8] were 2.35 µM (active) and 6.62 µM (active), respectively.
In the case of `CNC[C@H](O)c1ccc(O)c(O)c1`, the Potency result in test [1], in test [15] and in test [11] was “inactive” in each case. In addition, the Potency is 10.8 µM (active) in [2]; 6.79 µM (active) in [3]; 8.55 µM (active) in [12]; 17.1 µM (active) in test [13]; 6.05 µM (active) in [5]; 30.3 µM (active) in test [6]. In addition, the Potency in test [14] is 13.6 µM (active); in [7] it was 30.3 µM (active); in test [16] it was 12.1 µM (active); in test [10], 38.2 µM (active).
With `NC(=NCc1ccccc1)NC(=O)c1nc(Cl)c(N)nc1N`, the Potency was 23.5 µM (active) in test [1]; 1.32 µM (active) in test [4]; 0.935 µM (active) in [13]; 23.5 µM (active) in [15]; 8.33 µM (active) in [18]; 16.6 µM (active) in [9]. The Potency was 1.48 µM (active) in test [10] and 0.935 µM (active) in [11]. The Potency result in test [2], in test [17], in test [5], in [6] and in test [7] was “inactive” throughout. In test [16], the viability (as a rule, a read-out of living cells in per cent, often relative to untreated cells) was 140%.
Regarding `CCCCCCCCCCCCCCCCCCCCCCO`, the Potency entry in test [1], in [12], in test [5], in test [14], in test [15] and in [7] was “inactive” throughout. In addition, the Potency result in test [9] and in [11] was “inactive” throughout.
For the compound `Nc1ccn([C@@H]2O[C@H](CO)[C@@H](O)C2O)c(=O)n1` (some centres not stated), the Potency result in test [1], in test [12], in [5], in test [14], in test [18] and in test [9] was “inactive” each time. Besides, the Potency entry in test [10] and in test [11] was “inactive” in each case. For the same compound, the viability in [16] is 123%.
Consider `Cc1cc(=O)c2c(O)c3c(O)cc(=O)c4c3c3c(cc(O)c1c23)C(C)(C)C=4O`, for which the Potency in test [19] was 0.0187 µM (active); in test [20], 4.18 µM (active); in test [2], 6.62 µM (active); in test [3] it was 0.372 µM (active); in test [12], 2.64 µM (active); in [5], 4.18 µM (active). In addition, the Potency in [6] was 5.9 µM (active); in [14] it was 6.62 µM (active); in test [15], 0.743 µM (active); in test [7], 13.2 µM (active); in test [16] it was 5.26 µM (active); in test [10], 26.4 µM (active). The Potency in [11] was 0.743 µM (active).
As for `O=C(O)c1cccnc1Nc1cccc(C(F)(F)F)c1`, the Potency result in [1], in test [17], in [13], in test [5], in [6] and in test [14] was “inactive” each time. Moreover, the Potency entry in [15], in test [7], in [18], in test [9] and in test [11] was “inactive” in each case. In addition, in test [16], the viability is 127%.
As for `Clc1ccc(C(Cn2ccnc2)OCc2ccsc2Cl)c(Cl)c1` (configuration not stated), the Potency in test [1] was 18.7 µM (active); in test [8], 26.4 µM (active); in test [16], 13.2 µM (active); in test [11] it was 20.9 µM (active). Further, the Potency result in test [2] and in test [7] was “inactive” in each case.
Consider `CC(S)C(=O)NCC(=O)O` (configuration not stated), for which the Potency result in test [1], in test [12], in test [4], in [17], in test [5] and in test [14] was “inactive” in each case. In addition, the Potency entry in test [8], in test [9] and in test [11] was “inactive” throughout. In addition, in test [16], the viability was 132%.
For the compound `Oc1ccc(OCc2ccccc2)cc1`, the Potency entry in test [1], in test [13], in test [5], in [6], in [14] and in test [15] was “inactive” in each case. The Potency entry in test [9] and in test [10] was “inactive” in each case. Further, the Potency in test [3] is 5.9 µM (active); in test [7] it was 18.7 µM (active); in test [16], 7.43 µM (active).
`COCCCN1CCC(NC(=O)c2cc(Cl)c(N)c3c2OCC3)CC1`: the results for the Potency in [1], in test [15] and in [11] were 16.6 µM (active), 20.9 µM (active) and 5.9 µM (active), respectively. For the same compound, the Potency result in test [14], in test [7] and in [10] was “inactive” in each case.
For the compound `Cc1cccc(-c2[nH]ncc2-c2ccc3ncccc3n2)n1`, the Potency result in test [1], in test [3], in [17], in test [14], in test [15] and in test [7] was “inactive” throughout. Besides, the Potency entry in [10] and in test [11] was “inactive” each time. For the same compound, the Potency in [13] is 14.8 µM (active). For the same compound, the viability in test [16] is 121%.
Consider `Cc1c(OCC(F)(F)F)ccnc1CS(=O)c1nc2ccccc2[nH]1` (configuration not stated), for which the Potency in test [1] is 18.7 µM (active); in test [5], 0.833 µM (active). Moreover, the Potency entry in [12], in test [17], in [6] and in [7] was “inactive” each time. Further, in test [16], the viability is 128%.
As for `Cc1cccc(C#Cc2ccccc2)n1`, the Potency entry in test [1], in test [6], in test [14] and in [10] was “inactive” throughout. The Potency in [4] was 20.9 µM (active); in test [9], 8.33 µM (active). In addition, the viability in test [16] was 120%.

These data come from PubChem BioAssay (NCATS).
